Experimental data as given in the OligoGym collection.

Molecular target: EPHX2
Test: pooled miR-30 sensor sort-seq; sequence = guide strand
Conditions: shRNA
Note: reference of the scale not given here.

Sequence | sensor-assay potency score (higher = more potent)
TAGTGAATCCTTTCTTCCTGAG | -0.285
TATTCTTCTATTTCGGGAGGAG | 0.331
TTCTTGGAAGTAGAGCTGGTAA | -0.749
TCTGAAACCAGACTTCTTGAAC | -0.948

Molecular target: ERCC2
Test: as above
Conditions: shRNA

Sequence | sensor-assay potency score (higher = more potent)
TCGTCTGTCTCTTTGATCCTGA | -0.221
TCAAATTCCTCATAGAATCGGC | -0.0111
ATTCTCACGAATCTGGAACTGG | -0.416
TCAATCTCTGGCACAGTTCTTG | 0.0123
TAGAAGTTGAGCAACTTTCGAA | 0.118
TTCCCATCGACGTCCTTCCCAA | -0.665
TCGATGATGATGGTGAAGCCTT | -1.27
TCTGGCACAGTTCTTGAGCAGT | -0.9
TTTGATCCTGAGCACCGTCTTC | -1.12
TGAATACACAAGTTTTTGCGGG | 0.0838
TTAGCAAGGAGGGTGAGCGGGG | -1.04
TTGAGCTCCCGCATGTAGGAGA | -0.477
TATCGAGCAAGGAAGTATGGGC | 0.161
TCGAAGCTCTTCAATCACCTTC | 0.181
TTCAGCACAGAATCTGAGGGGC | 0.408
TTGCGCTGGATGCACACGCGCT | -1.42
TGGAAGTCCAGGATCTTGGGGT | 0.059
TTGAGCAGTAGATGAGTTTGGT | 0.18
AACAGGGATACTGTCTTCCCGG | -1.06
TGTAGGAGAACTGCTCGGGGTA | -0.658
TTGGGGTAGATGTCCAGCGGGG | -1.14
TAGCTATAAACCACCACATTGG | -1.42
TTGAGCAACTTTCGAAGCTCTT | -0.541
TGACAGACTGGAAACGCTCAAA | -0.97

Molecular target: ERCC8
Test: as above
Conditions: shRNA

Sequence | sensor-assay potency score (higher = more potent)
TTCGATTATCTGTACCAACAGT | -0.994
TTGTTGTAGTCTCATCATCATC | -1.65
TTGTAGTCTCATCATCATCAGG | -1.16
TTTAATTGTGATTTTGTTGTAG | 0.555
TCTAGTACCAACTGCTACCAAA | -1.28
TTACTCTACTGTCAGCACTTGC | -0.793
TTCTTTCAACATCTCTGTCTTT | -0.331
TCTGTCTTTATTTAATTCCAGT | -1.2
TCTACTGTCAGCACTTGCTGTT | 0.468
TTGAAAAAAACACAGTCTCATT | -1.3
TTGTAATGTATTTGTATCCCAT | -0.441
TATAGTTCATAAAATCTGCTGA | 0.347
